{
  "source": "PubChem BioAssay AID2221",
  "about": "(Broad Institute, 2009)",
  "note": "Among all 290,000 compounds or so, about 2,200 (0.76%) were called active. What follows is part of a selection rich in actives, with near analogues and random picks from the rest. Values without a mark were called inactive. No stated cut-off is given here; in the data, active means inhibition above about 30%; inconclusive means no clear call, values can overlap the other calls; inactive means below that.",
  "data": [
    {"molecular_target": "Protein RecA (Mycobacterium tuberculosis (strain ATCC 25618 / H37Rv)) (UniProt P9WHJ3)", "sequence (P9WHJ3 whole entry, looked up)": "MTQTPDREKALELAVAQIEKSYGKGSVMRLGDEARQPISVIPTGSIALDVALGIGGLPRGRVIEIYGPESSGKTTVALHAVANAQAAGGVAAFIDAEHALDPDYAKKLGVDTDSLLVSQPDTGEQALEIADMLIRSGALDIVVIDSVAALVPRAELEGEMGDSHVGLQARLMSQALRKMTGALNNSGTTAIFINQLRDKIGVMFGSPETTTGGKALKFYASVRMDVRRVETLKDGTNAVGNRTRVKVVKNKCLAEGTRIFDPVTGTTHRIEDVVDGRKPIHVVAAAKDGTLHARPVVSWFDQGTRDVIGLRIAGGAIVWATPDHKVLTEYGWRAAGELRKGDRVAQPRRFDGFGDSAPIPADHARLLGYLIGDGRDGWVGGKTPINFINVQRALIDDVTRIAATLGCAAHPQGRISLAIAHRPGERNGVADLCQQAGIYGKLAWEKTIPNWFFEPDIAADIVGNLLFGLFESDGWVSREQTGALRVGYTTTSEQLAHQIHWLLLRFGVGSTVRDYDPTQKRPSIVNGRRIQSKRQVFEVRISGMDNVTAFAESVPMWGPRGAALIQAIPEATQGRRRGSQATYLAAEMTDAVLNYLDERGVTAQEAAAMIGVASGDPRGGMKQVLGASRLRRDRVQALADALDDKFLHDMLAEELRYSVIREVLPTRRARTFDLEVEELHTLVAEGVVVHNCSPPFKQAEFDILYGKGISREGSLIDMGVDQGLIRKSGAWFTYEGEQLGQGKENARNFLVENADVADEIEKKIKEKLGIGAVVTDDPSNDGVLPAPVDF", "assay": "Mtb RecA intein splicing inhibitors, primary screen, biochemical, fluorescence, HTS (AID 2221);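 further: 0% = vehicle wells and 100% = reference inhibitor control wells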", "conditions": "cell-free RecA intein splicing, stronger effect = higher value, concentration not given here", "values": [
      {"molecule": "CCOC(=O)/C(=N\\Nc1ccccc1[N+](=O)[O-])c1csc(Nc2ccccc2)n1", "inhibition": "-3.85%"},
      {"molecule": "COC(=O)C1=C(C(=O)OC)C(c2cc([N+](=O)[O-])ccc2O)c2sc(=O)[nH]c2S1", "note": "(stereo not drawn)", "inhibition": "-7.2%"},
      {"molecule": "CCOC(=O)c1ccc(NC(=O)c2cc(=O)[nH]c3ccccc23)cc1", "inhibition": "-5.09%"},
      {"molecule": "O=C(CCc1nnc(CCCCc2ccccc2)o1)NC(c1cccnc1)C(F)(F)F", "note": "(stereo not drawn)", "inhibition": "-3.54%"},
      {"molecule": "COc1cc(/C=C2/C(=O)NN(c3cccc(Cl)c3)C2=O)cc(Br)c1O", "inhibition": "9.85%"},
      {"molecule": "CCOc1c(OC)cc(C2C(C#N)=C(N)Oc3n[nH]c(-c4ccncc4)c32)cc1OC", "note": "(stereo not drawn)", "inhibition": "23.1%"},
      {"molecule": "COCCc1nn2c(=O)cc(COC(=O)c3cc(OC)c(OC)c(OC)c3)nc2s1", "inhibition": "0.818%"},
      {"molecule": "N#Cc1nc(N)nc(N(c2ccccc2)c2ccccc2)n1", "inhibition": "37.4% (active)"},
      {"molecule": "O=C(N/N=C\\c1cc(Br)c(Br)o1)C1COc2ccccc2O1", "note": "(stereo not drawn)", "inhibition": "0.81%"},
      {"molecule": "COc1ccccc1OCCCCCCN1CCN(C)CC1", "inhibition": "-1.55%"},
      {"molecule": "CC(C)OC(=O)CN1C(=O)C(=O)c2ccccc21", "inhibition": "40% (active)"},
      {"molecule": "Cc1ccc(Sc2cc(N3CCOCC3)nc(-c3ccccc3)n2)cc1", "inhibition": "-0.766%"},
      {"molecule": "CCCc1[nH]nc2c1C(c1ccc(OC)c(Cn3nc(C)c(Br)c3C)c1)C(C#N)=C(N)O2", "note": "(stereo not drawn)", "inhibition": "16.3%"},
      {"molecule": "S=c1nccc(-c2cc(Cl)sc2Cl)[nH]1", "inhibition": "2.58%"},
      {"molecule": "CCN=c1sc(C(=O)Nc2ccccc2)c(C)n1CC", "inhibition": "-1.39%"},
      {"molecule": "O=C(c1ccc[nH]c1=S)N1CCN(S(=O)(=O)c2ccc(Br)cc2Cl)CC1", "inhibition": "-3.23%"},
      {"molecule": "CCCCCCCCCCOC(=O)Cn1c(COc2cccc(OC)c2)[n+](C)c2ccccc21", "inhibition": "51.1% (active)"},
      {"molecule": "Cc1oc2c(c1C(=O)N1CCOCC1)C(=O)c1ccccc1C2=O", "inhibition": "86% (active)"},
      {"molecule": "Cc1nc2ccccn2c(=O)c1NC(=O)c1cccs1", "inhibition": "-0.75%"},
      {"molecule": "Cc1cccc(OCC(=O)NCCNC(=O)c2cccnc2)c1", "inhibition": "4.34%"},
      {"molecule": "Cc1ccc(NC(=O)c2cnc(SCC(=O)NCC3CCCO3)n(C)c2=O)cc1", "note": "(stereo not drawn)", "inhibition": "35.1% (active)"},
      {"molecule": "CC(C)Oc1ccc(CCC(=O)NNC(=S)NCc2ccccc2)cc1", "inhibition": "0.193%"},
      {"molecule": "O=C(OCC(=O)N(CCc1ccccc1)Cc1ccccc1)c1ccccc1[N+](=O)[O-]", "inhibition": "18.8%"},
      {"molecule": "O=S(=O)(Nc1ccccn1)c1ccc(Oc2ccccc2)cc1", "inhibition": "-0.988%"},
      {"molecule": "CCOC(=O)c1c(S(=O)(=O)NCC(=O)Nc2ccc(C)cc2)c(C)n(C)c1C", "inhibition": "-0.878%"},
      {"molecule": "COc1ccc(CCNC(=O)CCC(=O)NC2CCCCC2)cc1OC", "inhibition": "-0.371%"},
      {"molecule": "CCOC(=O)c1ccc(Nc2cc3ccccc3c(=O)[nH]2)cc1", "inhibition": "62.4% (active)"},
      {"molecule": "O=C(CCN1C(=O)[C@@H]2Cc3ccccc3CN2C1=O)NCc1ccccc1", "inhibition": "-0.00645%"},
      {"molecule": "O=C(CN(C(=O)CNC(=O)c1cccs1)c1cccc(F)c1)NC1CCCCC1", "inhibition": "2.36%"},
      {"molecule": "Cc1ccc(-n2nc3c(=O)n(C(C)C(=O)NCc4ccc5c(c4)OCO5)nc(C)c3c2C)cc1", "note": "(stereo not drawn)", "inhibition": "3.2%"},
      {"molecule": "CC12CCC(C(=O)N(c3cccc(Cl)c3)C1=O)C2(C)C", "note": "(stereo not drawn)", "inhibition": "2.02%"},
      {"molecule": "COc1ccc(-c2ccc(Nc3ccc(S(=O)(=O)N4CCCC4)cc3)nn2)cc1OC", "inhibition": "-1.08%"},
      {"molecule": "CC1CN(C(=O)CCC(=O)NCCCN2CCC(Cc3ccccc3)CC2)c2cc(Cl)ccc2O1", "note": "(stereo not drawn)", "inhibition": "4.67%"},
      {"molecule": "Cc1onc(-c2c(Cl)cccc2Cl)c1C(=O)c1c[nH]c(C(=O)NC2CC2)c1", "inhibition": "5.76%"},
      {"molecule": "O=C(CCl)Nc1cccc(CP(=O)(c2ccccc2)c2ccccc2)c1", "inhibition": "35.8% (active)"},
      {"molecule": "CCCc1nc2c([nH]1)C(c1cccnc1)C(C#N)=C(N)O2", "note": "(stereo not drawn)", "inhibition": "-1.72%"},
      {"molecule": "COc1ccccc1C1C(C#N)=C(N)Oc2c1c(-c1ccccc1)nn2-c1ccccc1", "note": "(stereo not drawn)", "inhibition": "35.8% (active)"},
      {"molecule": "COc1ccc(NC(=O)CCCNC(=O)Cn2cnc3sc4c(c3c2=O)CCCC4)cc1OC", "inhibition": "1.78%"},
      {"molecule": "Cc1ccc(CC2CC(=O)N(c3nc(C)cc(C)n3)C2=O)cc1", "note": "(stereo not drawn)", "inhibition": "-1.07%"},
      {"molecule": "CCc1cccc(NC(=O)CCC(=O)O)c1", "inhibition": "-2.03%"},
      {"molecule": "O=C(CN1C(=O)C2C3C=CC(C3)C2C1=O)Nc1nc(-c2ccccn2)cs1", "note": "(stereo not drawn)", "inhibition": "-1.82%"},
      {"molecule": "CCCc1[nH]nc2c1C(c1ccc(Br)s1)C(C#N)=C(N)O2", "note": "(stereo not drawn)", "inhibition": "56% (active)"},
      {"molecule": "COc1ccc(C2NC(=S)NC3=C2CCc2ccccc23)cc1OC", "note": "(stereo not drawn)", "inhibition": "45.9% (active)"},
      {"molecule": "Cc1ccc(-c2nc(SCC(=O)Nc3ccccc3OC(F)F)c3c(C)c(C(=O)O)sc3n2)cc1", "inhibition": "2.99%"},
      {"molecule": "CC(C)c1ccc(N(C(=O)c2ccco2)C(C(=O)NC2CCCC2)c2cccnc2)cc1", "note": "(stereo not drawn)", "inhibition": "2.58%"},
      {"molecule": "COc1ccc(-c2nnc(SC(=O)N3c4ccccc4Sc4ccccc43)o2)cc1", "inhibition": "46.6% (active)"},
      {"molecule": "Cn1cc(CCC(=O)NC2CC2)c2ccccc21", "inhibition": "-0.418%"},
      {"molecule": "O=C(N/N=C/c1c(Cl)[nH]c2ccccc12)c1sc2ccccc2c1Cl", "inhibition": "3.69%"},
      {"molecule": "Cc1cccc(NC(=O)c2nc(S(=O)(=O)Cc3ccccc3)ncc2Cl)c1", "inhibition": "78% (active)"},
      {"molecule": "Cc1ccccc1Nc1c([N+](=O)[O-])ccc2nonc12", "inhibition": "-1.72%"},
      {"molecule": "COc1ccc2cc1Oc1ccc(cc1)C[C@H]1c3cc(c(OC)cc3CCN1C)Oc1c(O)c(OC)cc3c1[C@H](C2)N(C)CC3", "inhibition": "-4.49%"},
      {"molecule": "Cn1c2c(c(=O)n(C)c1=O)C(c1cccc(F)c1)C(C#N)=C(N)O2", "note": "(stereo not drawn)", "inhibition": "-1.55%"},
      {"molecule": "COc1ccc(N2CC(C(=O)NCCS(=O)(=O)N3CCN(c4ccccc4)CC3)CC2=O)cc1", "note": "(stereo not drawn)", "inhibition": "-1.96%"},
      {"molecule": "Cc1ccccc1C(=O)N1CCC(C(=O)Nc2ccc(S(=O)(=O)N(C)C(C)C)cc2)CC1", "inhibition": "0.242%"},
      {"molecule": "CCC(C)N(C(=O)Cn1nc(C)c([N+](=O)[O-])c1C)C1CCS(=O)(=O)C1", "note": "(stereo not drawn)", "inhibition": "2.19%"},
      {"molecule": "CCOC(=O)C1=C(c2ccccc2)NC(=S)NC1c1ccc(Cl)cc1", "note": "(stereo not drawn)", "inhibition": "8.84%"},
      {"molecule": "O=C(CCCN=C1NS(=O)(=O)c2ccccc21)OCC(=O)c1ccc(F)c(F)c1", "inhibition": "0.337%"},
      {"molecule": "O=C(CSc1nc(Nc2ccccc2)nc(N2CCOCC2)n1)Nc1cc(Cl)ccc1O", "inhibition": "2.06%"}
    ]}
  ]
}
